# Shown are actives, neighbours in structure and some others; about 11% of the full set was active somewhere.
# Sm TGR block – qHTS Assay for the Inhibitors of Schistosoma Mansoni Peroxiredoxins; Schistosoma mansoni thioredoxin glutathione reductase (TGR), Q962Y6; purified TGR, DTNB reduction, TNB absorbance 405 nm; Potency, µM (series often up to 114 µM), without a hit: top-dose activity change, negative = inhibition, most hits filed as inhibitors; 360,000 compounds, 3% hits; further: on the % scale 0 is the no-effect control and ±100 the full control effect; nearly all actives have a fitted effect of over 60% in size
#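 TGR 20 nM + NADPH 100 uM (dispensed conc.), cpd preinc 15 min RT; start with NADPH (500 uM addition) then DTNB (15 mM addition). Kinetic TNB absorbance, 405 nm filter. Four-parameter Hill fit across titration.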
# Pf growth 48h – Primary qHTS for delayed death inhibitors of the malarial parasite plastid, 48 hour incubation | P. falciparum luciferase growth in erythrocytes, 48 h | Potency, µM (highest dose often 28.7 µM), without a hit: at the highest dose activity change, negative = inhibition, usual class: inhibitors | 310,000 compounds, 5.9% hits; further: on the % scale 0 is the no-effect control and ±100 the full control effect
#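 Luciferase-expressing P. falciparum in infected erythrocytes (2% hematocrit, 0.1% parasitemia final) in RPMI 1640/0.5% Albumax were exposed to compound for 48 hours at 37 C, 5% CO2; growth read as luminescence.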
# AMA1-RON2 inh – qHTS for Inhibitors of AMA1-RON; Towards Development of Antimalarial Drug Lead: Primary Screen; Plasmodium falciparum AMA1 (3D7) - RON2 peptide interaction; Potency, µM (titrated, usually from 58.2 µM), for the others: at the highest dose activity change, negative = inhibition, usual class: inhibitors; 360,000 compounds, 0.2% hits; AlphaScreen AMA1-biotinylated RON2 peptide binding;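 further: 0% = vehicle wells and -100% = peptide control; nearly all actives have a fitted effect of over 45% in size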
#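 AMA1 (3D7) with his tag at 25 nM final met compounds first, then biotinylated RON2 peptide at 25 nM; detection used donor plus acceptor beads, 10 µg/mL apiece, read by AlphaScreen after 30 min at room temperature.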
# NS1 inh – qHTS Assay for Inhibitors of Influenza NS1 Protein Function | Potency, µM (series often up to 46.1 µM), without a hit: top-dose activity, positive = more growth | AID 2326, 2010 | 270,000 compounds, 0.4% hits; calls by dose curve; further: actives are rising curves; nearly all actives have a fitted effect of over 50% in size
#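 Growth recovery, yeast-based: influenza A NS1 expressed in S. cerevisiae causes slow growth, and suppressors are detected by OD600. The parent strain without NS1 is used as positive control.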
# Pf growth 96h – Primary qHTS for delayed death inhibitors of the malarial parasite plastid, 96 hour incubation; P. falciparum luciferase reporter growth, 96 h; Potency, µM (top dose mostly 28.7 µM), for inactives: at the highest dose activity change, negative = inhibition, usual class: inhibitors; 320,000 compounds, 6.9% hits; further: on the % scale 0 is the no-effect control and ±100 the full control effect
#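 96 h incubation, 37 C, 5% CO2, of luciferase-reporter P. falciparum-infected RBCs (2% hematocrit, 0.05% parasitemia final) with test compounds; endpoint luminescence.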
# Numbers without * were called inactive; ? = inconclusive; · = no result shown; [ ] = another dose, or the depositor's remark. Unless noted, the call rests on the fitted dose curve; in most records, active means well fitted curve in the direction sought with a large enough effect; inconclusive means small, poorly fitted or top-dose-only effect, or another doubt; inactive means no such curve, though single readings can be large; an effect the other way counts as inactive or inconclusive. Potency means the concentration at half of the fitted maximal effect.
SMILES,Sm TGR block,Pf growth 48h,AMA1-RON2 inh,NS1 inh,Pf growth 96h
CC(C)CC(NC(=O)COc1ccccc1)C(=O)O (stereo not given),3.2%,-2.3%,13.7%,5.3%,11.7µM*
COc1ccc(-n2nc(C(=O)NCC(=O)N3CCOCC3)c3ccccc3c2=O)cc1Cl,2.5%,12.4%,-6.9%,2.6%,?
O=C(NC1CC2CCCC(C1)N2Cc1ccccc1)c1ccc([N+](=O)[O-])cc1 (stereo not given),0.9%,0.3%,-4.1%,12.4%,0.37µM*
Cc1ccc(NC(=O)COC(=O)CSC(=S)N2CCOCC2)cc1,-0.3%,20.3%,-0.1%,-3.8%,?
NC(=O)C1CCN(C2CC(=O)N(c3cccc(F)c3)C2=O)CC1 (stereo not given),35.5µM*,2.2%,2.9%,-74.8%,·
CCOc1ccc(S(=O)(=O)Nc2cccc(C(=O)NCC(C)(C)N3CCOCC3)c2)cc1,0.2%,?,-14.0%,·,?
O=C(CN1CCC(NC(=O)c2ccc(Br)cc2)CC1)NCc1cccs1,1.4%[57.1 µM],4.7%,-1.5%,1.4%,?
COc1cc(N(C(=O)Cc2cccs2)C(C(=O)NC2CCCCC2)c2cccc(OC)c2OC)ccc1-n1cnnn1 (stereo not given),0.2%,10.4µM*,-2.7%,13.3%,-25.4%
O=C(/C=C/c1ccccc1)NC1CC2CCCC(C1)N2Cc1ccccc1 (stereo not given),8.6%,?,·,4.0%,2.33µM*
O=C(COc1ccccc1)N1CCN(c2nnc(-c3ccccc3)c3ccccc23)CC1,-6.0%,?,2.6%,-41.7%,10.4µM*
CCCc1cc(=O)oc2cc(C)c3c(C(C)(C)C)coc3c12,1.1%,·,·,·,·
c1sc2[n+](c1C13CC4CC(CC(C4)C1)C3)CCS2,1.4%,2.33µM*,-0.3%,3.2%,2.94µM*
CCOC(=O)C1(C)CCN1C(=O)c1cc(-c2ccc(Cl)cc2)oc1C (stereo not given),·,·,-18.6%,·,·
Cc1ccc(S(=O)(=O)N(C)CCCC(=O)N2CCCCC2)cc1,51.5%,-2.5%,7.5%,14.1%,297.1%
Cc1nn(-c2ccc(F)cc2)c(-n2cccc2)c1C(=O)N1CCN(c2ccccc2F)CC1,-1.2%,·,·,·,·
Cc1ccc(Nc2nc3nonc3nc2Nc2cccc(C(F)(F)F)c2)cc1Cl,1.6%,·,·,·,·
CCOC(=O)c1c(NC(=O)Cc2ccccc2)sc2c1CCN(C)C2,22.7%,-21.4%,0.0%,-4.6%,-0.1%
COc1ccc2cc(C(=O)C3CCCN(C4CCOCC4)C3)ccc2c1 (stereo not given),-0.1%,32.2%,7.3%,-2.3%,?
COc1ccc(/C=C/C(=O)NCCSCc2ccco2)cc1,?,-4.9%,26.0%,-3.1%,9.28µM*
COc1ccc(CS(=O)(=O)/C(Cl)=C(/Cl)C(=O)Nc2ccc(OC)nc2)cc1,10µM*,·,-4.7%,-201.4%,?
CN(C)CCCN(C(=O)c1ccc2ccccc2c1)c1nc2cc3c(cc2s1)OCO3,-0.8%,?,-13.2%,-3.9%,10.4µM*
CCN(CC)CCOC(=O)c1ccc(N/C=C(/C#N)c2nc(-c3cccc(OC)c3)cs2)cc1,21.9%,?,-10.1%,-42.6%,0.465µM*
C#CCOCCOCCOCCNc1nc(N2CCN(C(=O)CCCCCCCCCCNC(=O)[C@@H](CCSC)n3cc(CCO)nn3)CC2)nc(N2CCN(C(=O)CCCCCCCCCCNC(=O)[C@H](CCCN=C(N)N)n3cc(C[C@@H](C)CC)nn3)CC2)n1,5.01µM*,3.29µM*,?,·,1.17µM*
CCn1c(SCc2cccc(OC)c2)nc2ccccc2c1=O,5.6%,-28.1%,-5.4%,-51.7%,?
O=C(Nc1ccnn1C1CCN(C/C=C/c2ccccc2)CC1)c1ccccc1Cl,-11.3%,?,-3.1%,17.4%,31.3%
SMILES,Sm TGR block,Pf growth 48h,AMA1-RON2 inh,NS1 inh,Pf growth 96h
Cc1ccc(CN2CCC(Oc3cccc(C(=O)N(C)CCN(C)C)c3)CC2)cc1C,?,9.28µM*,2.2%,12.9%,7.0%
COc1ccc(C2=NN(C(=O)c3ccc(Cl)c([N+](=O)[O-])c3)C(c3ccccc3)C2)cc1 (stereo not given),0.0%,-13.7%,-3.9%,29.1%,-7.6%
O=[N+]([O-])c1ccc(O)c(C2=NNC(c3ccccc3F)C2)c1 (stereo not given),5.01µM*,-0.4%,64.1%,-45.4%,22.4%
Cc1ccc(NC(=O)C(=O)NCC(c2cccnc2)N2CCc3ccccc32)cc1Cl (stereo not given),-11.1%,·,·,·,·
Cc1ccc(-c2nc(CSCC(=O)N3CCN(c4ccccn4)CC3)c(C)o2)cc1,?,·,-4.8%,-32.0%,10.4µM*
COc1ccc(N(C(=O)Cc2cccs2)C(C(=O)NC2CCCCC2)c2cccn2C)cc1 (stereo not given),-4.5%,·,-7.5%,?,?
Nc1nonc1C(=O)NCCNCc1cc(Br)ccc1OCc1ccc(F)cc1,-27.6%,?,-6.1%,-0.1%,1.0%
COC(=O)[C@]1(C)N[C@H](c2ccc(-c3ccc(Cl)c(Cl)c3)c(OC)c2)[C@@H]2C(=O)N(C)C(=O)[C@@H]21,?,5.22µM*,-16.2%,·,3.29µM*
CCc1nc2ccccc2c(C(=O)OCc2nnc(-c3ccccc3)o2)c1C,-1.8%,·,-6.9%,2.8%,?
COc1ccc(-n2nc(C(=O)NCC(=O)N3CCCCCC3)c3ccccc3c2=O)cc1OC,-7.8%,-28.6%,12.3%,4.0%,2.94µM*
CCCn1c(CNC(=O)c2ccccc2)nc2ccccc21,-1.5%,1.6%,2.9%,-9.9%,2.94µM*
Cc1cc(NCCCn2ccnc2)n2nc(-c3ccc(F)cc3)cc2n1,-6.5%,4.15µM*,-4.7%,-0.3%,-3.7%[5.75 µM]
O=C(Nc1ccnn1C1CCN(C/C=C/c2ccccc2)CC1)C1CCCC1,-5.6%,13.1µM*,0.0%,21.0%,?
O=C(O)c1cc(-c2c[nH]c3ccccc23)nc2ccc3ccccc3c12,-22.8%,247.1%,-2.2%,·,0.0%
COc1ccc(C(CNC(=O)C(C)Oc2ccc(Br)cc2)N2CCCC2)cc1 (stereo not given),-2.9%,11.7µM*,-9.9%,·,?
COC(=O)c1ccc2c(c1)N(Cc1nc(-c3cccc(C)c3)oc1C)C(=O)C1CCCN21 (stereo not given),-29.9%,·,·,7.7%,?
COc1cc2c(C#N)c(N3CCN(c4ccccc4OC)CC3)nc(N)c2c(N)n1,-6.4%,2.08µM*,-11.0%,-42.1%,8.28µM*
O=C1NC2=C(C(=O)CCC2)C(c2cccc([N+](=O)[O-])c2)N1 (stereo not given),0.0%,-6.0%,-3.6%,-3.4%,?
COC(=O)CNc1c(-c2ccccn2)nc2ccc(Br)cn12,39.8µM*,116.4%,22.2%,-58.9%,-21.8%
COc1ccc(C(=O)NCC(c2ccc3c(c2)OCO3)N2CCN(c3ccc(OC)cc3)CC2)cc1 (stereo not given),-7.8%,?,-0.3%,·,2.62µM*
COc1ccc(S(=O)(=O)N2CC(=O)Nc3ccccc32)cc1F,11.2µM*,-23.0%,-1.8%,-4.7%,?
Cc1ccc(S(=O)(=O)N2CC2(C)CCl)cc1 (stereo not given),50.1µM*,-12.9%,0.0%,7.8%,?
CCOc1ccccc1NC(=O)CCc1nnc2ccc(N3CCC(C)CC3)nn12,0.9%,?,8.2%,-15.5%,?

# Compound activity: PubChem, National Center for Advancing Translational Sciences (NCATS)
